# Pf growth 96h: P. falciparum growth inhibition at 96 hour, primary screen for plastid delayed-death inhibitors; P. falciparum luciferase reporter growth, 96 h; Potency, µM (series often up to 28.7 µM), without a hit: at the highest dose activity change, negative = inhibition, usual class: inhibitors; 6.9% of 320,000 active
#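 Two-generation exposure (96 h) targets delayed-death phenotype. Reporter parasites carrying integrated firefly luciferase, in red cells at 2% hematocrit and 0.05% parasitemia final, kept at 37 C, 5% CO2; luminescence loss indicates inhibition.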
# HCV inh: blocks hepatitis C virus | Huh7.5.1 HCVcc-Cre infection, luciferase reporter, 44 h | Potency, µM (doses to about 41.8 µM), without a hit: top-dose activity change, negative = inhibition, hits mostly inhibitors | 3.4% of 340,000 active | AID 651820
#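 Whole-lifecycle infectious HCVcc-Cre system; cells 1,000/well, compound then virus (~0.5 moi) added 4 h after plating, 44 h culture. Luciferase read 15 sec following 15 min substrate incubation, room temp.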
# AMA1 RON2 block: AMA1-RON2 (P. falciparum) interaction inhibition | AlphaScreen AMA1-biotinylated RON2 peptide binding | Potency, µM (top dose mostly 58.2 µM), for inactives: at the top dose activity change, negative = inhibition, hits mostly inhibitors | 0.2% of 360,000 active;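 also: 0% = vehicle wells and -100% = peptide control; nearly all actives have a fitted effect of over 45% in size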
#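 AMA1 (3D7) with his tag at 25 nM final met compounds first, then biotinylated RON2 peptide at 25 nM; detection used donor plus acceptor beads, 10 µg/mL apiece, read by AlphaScreen after 30 min at room temperature.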
# AmpC detergent: AmpC beta-lactamase inhibition with detergent present; P00811; AmpC hydrolysis of nitrocefin, absorbance 480 nm, 0.01% Triton; Potency, µM (doses to about 114 µM), for the others: at the highest dose activity change, negative = inhibition, most hits filed as inhibitors; 0.041% of 370,000 active;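 also: 0% = no-compound wells and -100% = no-enzyme wells; nearly all actives have a fitted effect of over 25% in size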
# Target sequence (P00811 whole entry, looked up): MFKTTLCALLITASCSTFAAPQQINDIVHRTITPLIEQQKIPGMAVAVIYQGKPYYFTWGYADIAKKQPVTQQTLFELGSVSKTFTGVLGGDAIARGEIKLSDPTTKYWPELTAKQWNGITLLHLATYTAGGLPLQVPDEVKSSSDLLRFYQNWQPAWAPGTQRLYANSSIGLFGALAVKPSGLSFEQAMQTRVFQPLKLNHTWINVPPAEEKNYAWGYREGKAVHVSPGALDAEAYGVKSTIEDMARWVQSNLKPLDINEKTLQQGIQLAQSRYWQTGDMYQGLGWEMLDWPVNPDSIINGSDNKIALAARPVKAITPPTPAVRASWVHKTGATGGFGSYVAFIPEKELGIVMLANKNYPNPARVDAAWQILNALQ
#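 20 mM phosphate pH 7.0 + 0.01% (detergent screen) or 0.0001% Triton X-100; 5.3 nM AmpC reagent; cpd preinc 15 min RT; nitrocefin (800 uM stock) to start; A480 q20 s × 4 min; Activity was normalised to no-enzyme and no-compound control wells.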
# AmpC inh no detg: AmpC beta-lactamase inhibition without detergent. P00811. Potency, µM (titrated, usually from 57.1 µM), for inactives: at the highest dose activity change, negative = inhibition, usual class: inhibitors. 0.52% of 330,000 active. AmpC nitrocefin hydrolysis, absorbance 480 nm, 0.0001% Triton;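 also: plate controls were no compound for no effect and no enzyme for full effect; nearly all actives have a fitted effect of over 20% in size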
#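 AmpC (5.3 nM in the dispensed reagent) in 20 mM phosphate pH 7.0 with 0.01% (detergent screen) or 0.0001% Triton X-100 was preincubated with compounds for 15 min at room temperature. Nitrocefin was then added from an 800 uM solution, and hydrolysis was followed at 480 nm.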
# Pf growth 48h: inhibits P. falciparum growth in the first generation, 48 h; Potency, µM (titrated, usually from 28.7 µM), inactives show at the top dose activity change, negative = inhibition, hits mostly inhibitors; 5.9% of 310,000 active; AID 504832; P. falciparum luciferase growth in erythrocytes, 48 h
#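 Luciferase-expressing parasites in RBCs, 2% Hct / 0.1% parasitemia final; RPMI 1640 + 0.5% Albumax; 37 C, 5% CO2, one generation; luminescence read-out, lower signal = inhibition.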
# Active calls of the source: *; u = inconclusive; x = not tested or not shown; [ ] = dose if it differs, or a comment. Only some compounds are listed: those with a hit (about 11% of all), similar ones and a draw of the others. Calls follow the shape of the dose curve; as a rule, active = well fitted curve in the direction sought with a large enough effect; inconclusive = small, poorly fitted or top-dose-only effect, or another doubt; inactive = no such curve, though single readings can be large; an effect the other way counts as inactive or inconclusive. Unless noted, % is scaled to controls: 0 for no effect and ±100 for the full control effect; potency is read from the fitted curve at half-maximal effect.
SMILES,Pf growth 96h,HCV inh,AMA1 RON2 block,AmpC detergent,AmpC inh no detg,Pf growth 48h
COc1ccc(-c2csc(N(CCCN(C)C)C(=O)c3cc(OC)c(OC)c(OC)c3)n2)cc1,u,-6%,-3%,u,178%,u
O=C(Cn1c(=O)n(-c2ccccc2)c(=O)c2ccc(C(=O)NCc3ccc4c(c3)OCO4)cc21)Nc1ccc(F)c(Cl)c1,x,x,x,2%,x,x
CCC(=O)N1CCc2cc(S(=O)(=O)Nc3ccccc3C)ccc21,0.93µM*,-3%,25%,1%,-14%,2%
Cc1csc2nc(CCNS(=O)(=O)c3ccccc3)cn12,x,x,x,4%,x,x
O=C(C1=C[C@@H](C2CCCCC2)C[C@@H](OCc2ccc(CO)cc2)O1)N1CCN(Cc2ccc3c(c2)OCO3)CC1,13µM*,u,-29%,9%,89%,4.7µM*
CC(C)(C)OC(=O)N1CCC(NC(=O)c2nc[nH]c2C(=O)N2CCN(C(=O)OC(C)(C)C)CC2)CC1,u,11%,12%,-9%,21%,10µM*
CC(=O)NN1C(=O)/C(=C\c2ccc(Br)o2)SC1=S,u,-28%,3%,-3%,-16%,-4%
CC(C)CC1Nc2ncnc(N3CCN(c4ccccn4)CC3)c2N(Cc2ccc(Br)cc2)C1=O (centres undefined),8.3µM*,25µM*,-11%,u,24%,7.4µM*
COc1ccc(Br)cc1CNC(=O)c1cnc2sc(N3CCC(C)CC3)nn2c1=O,x,x,x,-4%,x,x
O=C(NCc1ccc(Cl)cc1)C(=O)c1cn(CC(=O)N2CCOCC2)c2ccccc12,13µM*,-11%,-4%,-2%,131%,19%
CN(C)CCn1nnnc1SCC1=C(C(=O)O)N2C(=O)[C@@H](NC(=O)Cc3csc(N)n3)[C@@H]2SC1,6.4µM*,x,x,x,x,u
Cc1ccc(CNC(=O)c2cccc(Nc3nc4ccccc4n4nnnc34)c2)cc1,x,x,x,-3%,x,x
COc1ccccc1C(=O)NC1(C(F)(F)F)C(=O)NC(C)=C1C#N (centres undefined),x,x,x,-1%,x,x
O=C(CSc1nc2ccccc2s1)Nc1ccc(Cl)c(S(=O)(=O)N2CCOCC2)c1,4.7µM*,u,2%,-2%,-13%,u
CCOC(=O)c1c(C)[nH]c(CCC(=O)NCc2ccccc2Cl)c1C,x,x,x,0%,x,x
Cc1cccc(-n2c(SCC(=O)c3ccccc3)nnc2-c2ccc(Br)cc2)c1,x,x,x,9%,x,x
O=C(CSc1nnnn1-c1cccc(Cl)c1)Nc1ccc2c(c1)CCC2,1.9µM*,6%,x,0%,-6%,4%
Clc1ccc2c(NCCNC3CCCCC3)ccnc2c1,x,7.9µM*,5%,x,x,x
COc1cc(C(=O)Nc2nonc2-c2ccc(C)c(C)c2)cc(OC)c1OC,x,x,x,23%,x,x
Cc1nn2c(NCc3cccnc3)c3c(nc2c1-c1ccccc1)CCC3,1.5µM*,-29%,27%,-9%,1%,u
CCOc1ccc2[nH]cc(-c3csc(N)n3)c2c1,u,-20%,19%,-7%,-37%,12µM*
COc1ccccc1/C=C/CN1CCC(Oc2ccc(C(=O)N3CCCCC3)cc2)CC1,16%,u,-24%,u,123%,7.4µM*
CCOc1ccc2nc(Cl)c(C3CC(c4ccccc4)=NN3C(=O)CCC(=O)O)cc2c1 (centres undefined),x,x,x,20%,x,x
COc1ccc(NC(=O)Cn2cc(C(=O)C3CCCCC3)c3ccccc32)cc1,x,x,x,17%,x,x
CCOC(=O)c1c(C)[nH]c(C(=O)OCC(=O)Nc2ccc(Cl)cn2)c1C,-5%,5%,59%[11.6 µM],3%,-21%,-6%
COc1cc(/C=C(/C#N)c2nc3ccccc3[nH]2)ccc1OCc1ccc(C(=O)O)o1,u,-1%,18%,7%,-23%,u
Cc1ccc(-c2nnc(Nc3ccc(Br)cc3)c3ccccc23)cc1S(=O)(=O)N1CCN(C)CC1,x,x,x,-3%,x,x
COc1ccccc1NC(=O)c1cc2c(=O)n(Cc3cccs3)ccc2nc1C,x,x,x,-7%,x,x
